# Tests used:
# [1] = target: Ephrin type-A receptor 5 (Homo sapiens) (UniProt P54756); conditions: at 1 µM
# [2] = target: Ephrin type-A receptor 5 (Homo sapiens) (UniProt P54756); conditions: at 10 µM
# [3] = target: Ephrin type-A receptor 7 (Homo sapiens) (UniProt Q15375); conditions: at 1 µM
# [4] = target: T1, Ephrin type-B receptor 1 (Homo sapiens) (UniProt P54762); conditions: at 1 µM
# T1 sequence (whole entry): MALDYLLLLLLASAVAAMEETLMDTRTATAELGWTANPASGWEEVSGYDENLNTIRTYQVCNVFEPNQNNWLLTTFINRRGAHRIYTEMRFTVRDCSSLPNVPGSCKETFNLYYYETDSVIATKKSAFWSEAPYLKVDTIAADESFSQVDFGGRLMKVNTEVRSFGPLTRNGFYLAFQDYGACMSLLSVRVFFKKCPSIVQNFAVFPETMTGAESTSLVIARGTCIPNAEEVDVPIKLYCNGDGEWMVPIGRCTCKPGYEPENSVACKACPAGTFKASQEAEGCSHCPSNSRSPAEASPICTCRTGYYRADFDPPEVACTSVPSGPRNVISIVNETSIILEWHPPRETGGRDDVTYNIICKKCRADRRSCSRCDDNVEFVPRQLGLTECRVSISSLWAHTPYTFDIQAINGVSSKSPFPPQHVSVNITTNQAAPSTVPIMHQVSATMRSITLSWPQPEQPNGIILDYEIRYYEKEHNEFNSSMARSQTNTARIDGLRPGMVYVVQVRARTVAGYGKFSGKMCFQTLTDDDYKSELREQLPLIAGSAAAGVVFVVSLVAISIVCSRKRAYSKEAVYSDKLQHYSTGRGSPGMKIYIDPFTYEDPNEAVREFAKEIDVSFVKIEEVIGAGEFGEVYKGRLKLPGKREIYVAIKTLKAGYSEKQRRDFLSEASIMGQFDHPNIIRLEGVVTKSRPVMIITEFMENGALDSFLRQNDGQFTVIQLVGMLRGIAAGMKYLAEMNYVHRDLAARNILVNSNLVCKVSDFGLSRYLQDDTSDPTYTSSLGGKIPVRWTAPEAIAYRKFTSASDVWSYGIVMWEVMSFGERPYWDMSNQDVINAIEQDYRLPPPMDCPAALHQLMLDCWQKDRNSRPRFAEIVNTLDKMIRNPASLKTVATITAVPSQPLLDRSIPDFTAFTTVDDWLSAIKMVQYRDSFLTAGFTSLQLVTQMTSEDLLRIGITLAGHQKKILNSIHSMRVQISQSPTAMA
# [5] = target: T2, Ephrin type-B receptor 2 (Homo sapiens) (UniProt P29323); conditions: at 1 µM
# T2 sequence (whole entry): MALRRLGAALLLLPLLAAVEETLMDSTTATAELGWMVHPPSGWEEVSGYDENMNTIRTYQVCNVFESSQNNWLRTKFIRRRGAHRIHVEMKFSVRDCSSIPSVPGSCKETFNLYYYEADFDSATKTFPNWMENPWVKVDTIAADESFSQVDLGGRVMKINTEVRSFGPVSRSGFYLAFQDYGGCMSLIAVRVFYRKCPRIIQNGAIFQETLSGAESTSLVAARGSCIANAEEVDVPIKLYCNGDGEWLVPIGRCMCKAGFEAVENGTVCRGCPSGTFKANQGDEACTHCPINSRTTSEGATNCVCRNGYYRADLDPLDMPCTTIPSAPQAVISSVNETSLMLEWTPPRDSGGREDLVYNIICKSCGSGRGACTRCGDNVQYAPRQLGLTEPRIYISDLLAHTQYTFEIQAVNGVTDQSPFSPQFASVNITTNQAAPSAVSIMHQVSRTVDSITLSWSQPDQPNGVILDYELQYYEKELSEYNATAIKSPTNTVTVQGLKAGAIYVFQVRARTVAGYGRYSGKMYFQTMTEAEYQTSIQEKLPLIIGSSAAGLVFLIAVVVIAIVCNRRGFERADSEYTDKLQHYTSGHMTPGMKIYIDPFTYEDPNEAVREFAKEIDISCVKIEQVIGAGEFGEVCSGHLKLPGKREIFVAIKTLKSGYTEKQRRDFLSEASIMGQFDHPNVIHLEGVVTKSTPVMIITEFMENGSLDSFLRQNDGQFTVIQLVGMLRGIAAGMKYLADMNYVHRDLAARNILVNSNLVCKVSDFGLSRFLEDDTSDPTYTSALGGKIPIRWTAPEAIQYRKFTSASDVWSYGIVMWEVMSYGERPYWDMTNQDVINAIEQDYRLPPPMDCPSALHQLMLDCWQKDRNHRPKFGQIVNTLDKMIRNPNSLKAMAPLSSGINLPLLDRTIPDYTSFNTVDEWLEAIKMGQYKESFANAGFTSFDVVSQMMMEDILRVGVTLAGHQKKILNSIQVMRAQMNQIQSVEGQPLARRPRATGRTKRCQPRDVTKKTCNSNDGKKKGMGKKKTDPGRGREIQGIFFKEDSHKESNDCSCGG
# [6] = target: Receptor tyrosine-protein kinase erbB-4 (Homo sapiens) (UniProt Q15303); conditions: at 10 µM
# Receptor tyrosine-protein kinase erbB-4 (Homo sapiens), sequence (Q15303 whole entry): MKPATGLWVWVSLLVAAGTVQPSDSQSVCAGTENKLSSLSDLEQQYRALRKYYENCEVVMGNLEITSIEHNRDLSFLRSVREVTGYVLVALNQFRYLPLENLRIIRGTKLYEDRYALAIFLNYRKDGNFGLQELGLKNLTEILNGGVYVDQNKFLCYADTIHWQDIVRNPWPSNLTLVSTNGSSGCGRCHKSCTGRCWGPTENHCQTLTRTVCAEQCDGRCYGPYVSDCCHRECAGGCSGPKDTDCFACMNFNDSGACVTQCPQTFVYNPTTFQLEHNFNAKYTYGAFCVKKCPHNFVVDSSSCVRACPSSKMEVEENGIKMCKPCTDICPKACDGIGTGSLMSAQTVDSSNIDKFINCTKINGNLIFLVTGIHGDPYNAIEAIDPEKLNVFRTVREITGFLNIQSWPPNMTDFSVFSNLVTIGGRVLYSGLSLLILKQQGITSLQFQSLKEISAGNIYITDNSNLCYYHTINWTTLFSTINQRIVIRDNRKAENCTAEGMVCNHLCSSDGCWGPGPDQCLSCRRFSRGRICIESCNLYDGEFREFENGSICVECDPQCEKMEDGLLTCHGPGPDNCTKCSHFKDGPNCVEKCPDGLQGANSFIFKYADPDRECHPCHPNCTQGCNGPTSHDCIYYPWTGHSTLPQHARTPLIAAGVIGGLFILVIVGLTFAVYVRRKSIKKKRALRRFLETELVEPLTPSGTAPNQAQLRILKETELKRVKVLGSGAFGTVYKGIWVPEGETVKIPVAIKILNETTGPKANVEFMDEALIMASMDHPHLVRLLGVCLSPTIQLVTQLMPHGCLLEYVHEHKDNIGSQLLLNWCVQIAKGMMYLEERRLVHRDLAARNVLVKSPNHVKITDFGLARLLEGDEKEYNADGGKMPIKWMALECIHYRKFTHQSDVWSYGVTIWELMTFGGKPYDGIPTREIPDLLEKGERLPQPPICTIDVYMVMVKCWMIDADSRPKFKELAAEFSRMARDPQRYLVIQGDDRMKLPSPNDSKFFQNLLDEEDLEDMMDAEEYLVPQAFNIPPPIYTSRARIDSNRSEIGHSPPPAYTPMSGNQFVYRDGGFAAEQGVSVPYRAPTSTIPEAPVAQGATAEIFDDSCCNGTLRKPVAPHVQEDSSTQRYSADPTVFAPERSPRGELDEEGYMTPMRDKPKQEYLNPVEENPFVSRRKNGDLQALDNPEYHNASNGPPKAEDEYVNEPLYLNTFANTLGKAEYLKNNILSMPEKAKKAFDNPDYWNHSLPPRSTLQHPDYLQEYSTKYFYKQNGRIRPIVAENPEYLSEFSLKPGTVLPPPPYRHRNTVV
# [7] = target: T3, Ephrin type-B receptor 4 (Homo sapiens) (UniProt P54760); conditions: at 1 µM
# T3 sequence (whole entry): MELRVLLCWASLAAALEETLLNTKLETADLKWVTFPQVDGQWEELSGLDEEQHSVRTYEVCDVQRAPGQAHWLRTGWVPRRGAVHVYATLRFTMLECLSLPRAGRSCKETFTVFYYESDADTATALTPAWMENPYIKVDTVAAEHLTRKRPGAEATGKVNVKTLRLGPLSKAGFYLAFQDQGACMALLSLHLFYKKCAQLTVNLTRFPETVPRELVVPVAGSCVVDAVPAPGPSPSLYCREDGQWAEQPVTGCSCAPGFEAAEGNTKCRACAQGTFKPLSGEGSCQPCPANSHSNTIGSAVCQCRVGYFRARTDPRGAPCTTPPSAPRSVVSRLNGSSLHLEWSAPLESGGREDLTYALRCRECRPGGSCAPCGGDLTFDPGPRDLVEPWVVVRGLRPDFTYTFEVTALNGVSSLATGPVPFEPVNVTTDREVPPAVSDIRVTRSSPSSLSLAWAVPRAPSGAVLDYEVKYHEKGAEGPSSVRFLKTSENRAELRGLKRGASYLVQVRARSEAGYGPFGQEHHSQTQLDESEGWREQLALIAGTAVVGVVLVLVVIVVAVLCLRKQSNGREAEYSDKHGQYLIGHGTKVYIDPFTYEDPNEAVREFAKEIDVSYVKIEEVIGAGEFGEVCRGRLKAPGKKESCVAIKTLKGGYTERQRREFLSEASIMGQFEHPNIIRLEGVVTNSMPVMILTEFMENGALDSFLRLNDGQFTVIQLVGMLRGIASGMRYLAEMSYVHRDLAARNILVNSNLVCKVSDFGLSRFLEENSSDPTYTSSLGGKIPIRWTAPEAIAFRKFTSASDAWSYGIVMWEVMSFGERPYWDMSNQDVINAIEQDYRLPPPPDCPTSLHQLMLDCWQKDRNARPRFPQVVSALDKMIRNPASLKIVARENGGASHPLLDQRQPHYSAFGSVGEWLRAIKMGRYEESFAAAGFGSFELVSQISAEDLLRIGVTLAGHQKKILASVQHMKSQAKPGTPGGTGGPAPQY
# [8] = target: T3, Ephrin type-B receptor 4 (Homo sapiens); conditions: at 10 µM
# Ephrin type-A receptor 5 (Homo sapiens), sequence (P54756 whole entry): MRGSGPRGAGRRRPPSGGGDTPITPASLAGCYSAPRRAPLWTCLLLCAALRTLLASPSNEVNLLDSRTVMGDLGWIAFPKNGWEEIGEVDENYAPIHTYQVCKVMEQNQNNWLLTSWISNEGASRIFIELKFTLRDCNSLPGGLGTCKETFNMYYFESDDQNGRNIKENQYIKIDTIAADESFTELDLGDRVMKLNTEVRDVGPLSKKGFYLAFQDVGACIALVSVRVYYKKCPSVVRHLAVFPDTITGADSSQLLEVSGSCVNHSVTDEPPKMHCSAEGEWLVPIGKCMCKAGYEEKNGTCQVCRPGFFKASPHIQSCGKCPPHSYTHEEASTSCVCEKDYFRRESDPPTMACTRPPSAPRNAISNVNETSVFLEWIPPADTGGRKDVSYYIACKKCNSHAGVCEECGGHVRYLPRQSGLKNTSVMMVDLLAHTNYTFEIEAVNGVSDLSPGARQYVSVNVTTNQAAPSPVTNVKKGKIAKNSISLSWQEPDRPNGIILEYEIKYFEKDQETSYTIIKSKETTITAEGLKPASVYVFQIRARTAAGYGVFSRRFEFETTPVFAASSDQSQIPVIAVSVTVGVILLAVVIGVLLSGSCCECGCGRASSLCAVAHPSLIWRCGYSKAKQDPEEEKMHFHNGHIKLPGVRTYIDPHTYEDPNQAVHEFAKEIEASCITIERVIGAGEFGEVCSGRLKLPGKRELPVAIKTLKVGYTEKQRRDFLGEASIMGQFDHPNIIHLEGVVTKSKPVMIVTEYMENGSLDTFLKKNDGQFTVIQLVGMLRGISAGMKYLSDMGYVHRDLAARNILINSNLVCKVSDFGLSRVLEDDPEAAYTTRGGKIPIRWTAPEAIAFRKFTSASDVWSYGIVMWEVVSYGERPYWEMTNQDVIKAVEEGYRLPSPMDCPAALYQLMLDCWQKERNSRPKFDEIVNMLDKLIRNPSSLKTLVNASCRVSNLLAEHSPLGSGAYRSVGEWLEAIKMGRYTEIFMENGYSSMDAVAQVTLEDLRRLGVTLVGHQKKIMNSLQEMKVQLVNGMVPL
# Ephrin type-A receptor 7 (Homo sapiens), sequence (Q15375 28-998 limits assumed): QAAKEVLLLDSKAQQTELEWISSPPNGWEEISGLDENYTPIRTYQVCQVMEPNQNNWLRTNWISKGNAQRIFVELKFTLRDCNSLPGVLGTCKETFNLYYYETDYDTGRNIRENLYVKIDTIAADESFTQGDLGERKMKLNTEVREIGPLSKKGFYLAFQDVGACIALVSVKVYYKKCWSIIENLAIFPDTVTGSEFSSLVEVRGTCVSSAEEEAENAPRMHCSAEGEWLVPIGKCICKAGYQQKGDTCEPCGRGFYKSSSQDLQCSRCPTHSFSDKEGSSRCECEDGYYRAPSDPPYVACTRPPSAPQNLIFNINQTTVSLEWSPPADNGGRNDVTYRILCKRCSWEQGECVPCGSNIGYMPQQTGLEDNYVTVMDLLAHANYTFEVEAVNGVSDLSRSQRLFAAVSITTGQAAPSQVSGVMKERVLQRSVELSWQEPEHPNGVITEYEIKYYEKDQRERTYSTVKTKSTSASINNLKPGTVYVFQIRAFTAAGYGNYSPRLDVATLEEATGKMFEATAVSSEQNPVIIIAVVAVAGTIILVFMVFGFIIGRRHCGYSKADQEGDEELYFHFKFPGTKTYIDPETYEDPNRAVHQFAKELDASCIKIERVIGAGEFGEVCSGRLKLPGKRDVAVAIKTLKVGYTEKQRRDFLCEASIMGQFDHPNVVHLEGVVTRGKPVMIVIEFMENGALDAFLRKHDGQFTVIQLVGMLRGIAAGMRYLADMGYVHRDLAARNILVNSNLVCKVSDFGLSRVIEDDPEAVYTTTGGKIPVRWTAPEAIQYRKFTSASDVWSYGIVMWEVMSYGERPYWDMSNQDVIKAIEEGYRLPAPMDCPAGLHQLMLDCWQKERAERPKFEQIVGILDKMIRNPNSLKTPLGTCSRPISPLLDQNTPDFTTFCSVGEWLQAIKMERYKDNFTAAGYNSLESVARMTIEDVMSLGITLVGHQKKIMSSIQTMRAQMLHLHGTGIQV
structure (smiles),measurement,setting,value
O=c1c(-c2ccc(F)cc2)c(-c2ccncc2)[nH]n1-c1ccc(Cl)cc1,residual activity,[1],119%
same,residual activity,[2],82%
same,residual activity,[3],100%
same,residual activity,[4],128%
same,residual activity,[5],121%
same,residual activity,[6],34%
CCOc1nc(NC(=O)Cc2cc(OC)ccc2OC)cc(N)c1C#N,residual activity,[2],74%
O=C1Nc2ccccc2/C1=C\c1c(Cl)[nH]c2ccccc12,residual activity,[1],118%
same,residual activity,[7],117%
same,residual activity,[8],134%
